Data published in the supplement of paper PMC6607015.
Where a name gives a salt, the structure may show the parent alone.

Tests used:
Conditions in all cases: compound concentration in added solution (µM; 5 µl added to 20 µl cells): 10; 18 h
A431 [1] = test: LBPA endosome anti-LBPA integrated intensity (sum per cell), Z-score; higher = more LBPA staining
How it was run: (§1)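 HeLa MZ or A431 cells were plated at 3,500 per well in 20 µl over 5 µl of 10 µM compound solution in duplicate 384-well imaging plates and fixed in 4% PFA after 18 h. Staining used the 6C4 anti-LBPA antibody, filipin, propidium iodide and CellTracker green, with four 20× images captured per well. MetaXpress segmentation measured integrated LBPA or filipin intensity per cell, across the whole cell or inside LBPA endosomes, and AcuityXpress normalised these into Z-scores.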

HeLa MZ [2] = test: as above
How it was run: as §1

A431 [3] = test: whole-cell filipin (free cholesterol) integrated intensity, Z-score; higher = more cholesterol staining
How it was run: as §1

HeLa MZ [4] = test: as above
How it was run: as §1

A431 [5] = test: filipin (cholesterol) integrated intensity within LBPA endosomes, Z-score; higher = more cholesterol in LBPA endosomes
How it was run: as §1

HeLa MZ [6] = test: as above
How it was run: as §1

SMILES	LBPA endosome anti-LBPA integrated intensity (z-score) (A431 [1])	LBPA endosome anti-LBPA integrated intensity (z-score) (HeLa MZ [2])	whole-cell filipin (z-score) (A431 [3])	whole-cell filipin (z-score) (HeLa MZ [4])	filipin (z-score) (A431 [5])	filipin (z-score) (HeLa MZ [6])
N[C@@H](C(=O)N[C@@H]1C(=O)N2C(C(=O)O)=C(Cl)CC[C@H]12)c1ccccc1 [Loracarbef]	-0.535	-0.139	-0.847	-0.304	-0.553	-0.73
CC[C@H]1OC(=O)[C@H](C)[C@@H](O[C@H]2C[C@@](C)(OC)[C@@H](O)[C@H](C)O2)[C@H](C)[C@@H](O[C@@H]2O[C@H](C)C[C@H](N(C)C)[C@H]2O)[C@](C)(O)C[C@@H](C)/C(=N\OCOCCOC)[C@H](C)[C@@H](O)[C@]1(C)O [Roxithromycin]	-0.396	0.565	0.114	0.214	-0.261	0.0396
CC1=Nc2ccc(Cl)cc2S(=O)(=O)N1 [Diazoxide]	-0.529	-1.17	-0.801	-0.471	-0.542	-0.481
CC(C)NCC(O)c1ccc(NS(C)(=O)=O)cc1 (stereo not drawn) [Sotalol hydrochloride]	-0.295	-0.419	0.181	0.261	-0.181	-0.219
N[C@@H](C(=O)N[C@@H]1C(=O)N2C(C(=O)O)=C(Cl)CS[C@H]12)c1ccccc1 [Cefaclor hydrate]	-0.551	-0.828	-0.722	-0.368	-0.522	-0.558
CCCCNc1ccc(C(=O)OCCOCCOCCOCCOCCOCCOCCOCCOCCOC)cc1 [Benzonatate]	-0.445	-0.231	-0.686	-0.896	-0.427	-0.476
CCC(=O)O[C@@H](O[P@](=O)(CCCCc1ccccc1)CC(=O)N1C[C@H](C2CCCCC2)C[C@H]1C(=O)O)C(C)C [Fosinopril]	-0.177	-0.153	-0.025	0.0232	-0.364	-0.383
CCC1(c2ccccc2)NC(=O)N(C)C1=O (stereo not drawn) [Mephenytoin]	-0.412	-0.524	-0.0979	-0.325	-0.496	-0.516
NC(=O)OCC(O)COc1ccc(Cl)cc1 (stereo not drawn) [Chlorphensin carbamate]	-0.6	-2.23	-1.05	-0.894	-0.514	-0.697
Cc1cn[nH]c1 [Fomepizole]	-0.605	-0.603	-0.686	-0.874	-0.557	-0.633
O=C(OCCOCCO)c1ccccc1Nc1cccc(C(F)(F)F)c1 [Etofenamate]	-0.474	-0.295	-0.883	-1.24	-0.564	-0.692
Clc1ccc(COC(Cn2ccnc2)c2ccc(Cl)cc2Cl)c(Cl)c1 (stereo not drawn) [Miconazole]	0.0492	1.55	0.107	0.176	-0.0467	0.514
CC(C)[N+](C)(CCOC(=O)C1c2ccccc2Oc2ccccc21)C(C)C [Propantheline bromide]	-0.352	0.315	-0.217	0.064	-0.366	-0.177
Cn1cnc2c1c(=O)[nH]c(=O)n2C [Theobromine]	-0.566	-1.37	-0.361	-0.586	-0.492	-0.483
CCCCN(CCCC)CCCOC(=O)c1ccc(N)cc1 [Butacaine]	1.72	1.93	-0.324	-0.451	0.0505	0.307
CCC(=O)[C@@]1(C)[C@H](C)C[C@H]2[C@@H]3CCC4=CC(=O)C=C[C@]4(C)[C@H]3[C@@H](O)C[C@@]21C [Rimexolone]	-0.0932	0.328	0.343	-0.0902	-0.235	-0.418
Cc1ccc(-c2cc(C(F)(F)F)nn2-c2ccc(S(N)(=O)=O)cc2)cc1 [Celecoxib]	-0.0813	0.702	0.406	0.113	-0.205	-0.22
C[C@H](CS)C(=O)N1CCC[C@H]1C(=O)O [Captopril]	-0.394	-0.389	-0.482	0.478	-0.442	-0.261
CN[C@@H]1[C@H](O[C@H]2[C@H](O[C@H]3[C@H](O)[C@@H](O)[C@H](NC(=N)N)[C@@H](O)[C@@H]3NC(=N)N)O[C@@H](C)[C@]2(O)CO)O[C@@H](CO)[C@H](O)[C@H]1O [Dihydrostreptomycin sulfate]	-0.602	-1.07	-1	-0.938	-0.56	-0.704
CC1(C)S[C@@H]2[C@H](NC(=O)[C@H](N)c3ccc(O)cc3)C(=O)N2[C@H]1C(=O)O [Amoxicillin]	-0.419	0.0287	-0.393	-0.0853	-0.524	-0.539
CCCc1nn(C)c2c(=O)[nH]c(-c3cc(S(=O)(=O)N4CCN(C)CC4)ccc3OCC)nc12 [Sildenafil]	-0.41	-0.61	-0.134	-0.0955	-0.415	-0.257
COc1ccc2[nH]c([S+]([O-])Cc3ncc(C)c(OC)c3C)nc2c1 (stereo not drawn) [Omeprazole]	-0.534	-0.664	-0.421	-0.0929	-0.508	-0.373
O=C1NCN(c2ccccc2)C12CCN(CCCC(c1ccc(F)cc1)c1ccc(F)cc1)CC2 [Fluspirilen]	2.78	1.04	1.65	1.64	4.57	4.14
